# PLK1 PBD block = blocks phosphopeptide binding to human PLK1 polo-box domain. AID 720504. 360,000 tested, 2.8% active. P53350. Potency, µM, for inactives: max response, negative = inhibition, actives largely listed as inhibitors. Plk1 PBD binding of FITC phosphopeptide, fluorescence polarization; further: potency means the concentration at half of the fitted maximal effect; series mostly up to about 57 µM; nearly all actives have a fitted effect of over 65% in size
# GCN5L2 inh = inhibitors of human GCN5L2 histone acetyltransferase; Q92830; GCN5L2 HAT assay, ThioGlo1 CoA-SH fluorescence; Potency, µM (titrated, usually from 58.9 µM), for inactives: at the top dose activity change, negative = inhibition, usual class: inhibitors; 390,000 tested, 0.21% active; AID 504327; further: potency means the concentration at half of the fitted maximal effect
#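 GCN5L2 (20 nM) in 50mM HEPES pH 7.5, 0.1mM EDTA, 0.01% Tween-20 preincubated 15 min with compounds at room temperature. Reaction started with H3(1-25) 75uM, acetyl-CoA 70uM, ThioGlo1 50uM; CoA-thiol fluorescence (Ex340/Em540) read at 0 and 20 min.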
# GLS inhibitor = glutaminase GLS (human) inhibition; AID 624170; O94925; GLS enzymatic activity, qHTS titration; Potency, µM (doses to about 45.5 µM), without a hit: at the top dose activity change, negative = inhibition, hits mostly inhibitors; 410,000 tested, 0.21% active; further: potency means the concentration at half of the fitted maximal effect
# Target sequence (O94925 whole entry, looked up): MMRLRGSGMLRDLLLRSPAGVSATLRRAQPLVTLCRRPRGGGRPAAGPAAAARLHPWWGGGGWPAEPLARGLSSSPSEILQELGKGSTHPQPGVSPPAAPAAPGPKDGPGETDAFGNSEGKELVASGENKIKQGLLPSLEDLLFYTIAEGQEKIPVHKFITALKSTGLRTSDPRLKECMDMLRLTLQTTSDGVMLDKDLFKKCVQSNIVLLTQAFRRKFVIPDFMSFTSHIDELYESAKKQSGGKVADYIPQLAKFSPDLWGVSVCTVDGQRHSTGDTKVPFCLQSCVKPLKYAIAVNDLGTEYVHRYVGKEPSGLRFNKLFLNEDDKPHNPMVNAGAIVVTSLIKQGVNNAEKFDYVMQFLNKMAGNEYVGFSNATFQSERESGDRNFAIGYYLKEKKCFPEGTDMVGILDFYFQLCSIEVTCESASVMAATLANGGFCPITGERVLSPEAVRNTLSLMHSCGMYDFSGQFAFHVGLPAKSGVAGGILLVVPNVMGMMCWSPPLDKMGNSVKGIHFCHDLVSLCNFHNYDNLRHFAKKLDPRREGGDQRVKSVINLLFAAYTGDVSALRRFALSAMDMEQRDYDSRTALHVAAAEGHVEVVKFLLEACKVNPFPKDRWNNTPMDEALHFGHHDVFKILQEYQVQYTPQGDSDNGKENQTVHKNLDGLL
#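 Two-point fluorescence kinetic (t0, 30 min RT) for hKGA; glutamate detected via glutamate oxidase–HRP–Amplex Red. Substrate: 1 mM L-glutamine solution; buffer 45 mM KH2PO4, pH 8.2.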
# PI4K2A inh = inhibitors of human PI4K2A; purified PI4K2A, ADP-Glo luminescence, 1 h; active compounds read low; activity change, negative = inhibition, % at 76.9 µM; 420,000 tested, 0.13% active; AID 1346378; in the data active means activity change below about -50%; inconclusive means mostly about -30% to -49%;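 further: -100% = wells without enzyme as full effect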
#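 In this quantitative HTS, ADP production by PI4K2A was quantified luminescently after 1 h at ambient temperature; 100 microM adenosine served as plate-quality control.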
# VDR inhibitor = inhibitors of human vitamin D receptor; P11473; VDR-SRC2-3 peptide fluorescence polarization, 2 h; Potency, µM, for the others: max response, negative = inhibition, most hits filed as inhibitors; 400,000 tested, 0.93% active; further: potency means the concentration at half of the fitted maximal effect
#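 Reagent solutions, kept cold and dark, are dispensed first; compounds are then pinned in at 23 nl, plates briefly spun, and incubated 2 h at ambient temperature. Inhibition of VDR–SRC2-3 peptide binding is read by fluorescence polarization.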
# Active calls of the source: *; ? = inconclusive; nt = no result given; ! = not confirmed by another sample. Sampled rows, rich in hits. Any-hit rate of the full collection: about 3.1%. Unless noted, the call rests on the fitted dose curve; in most records, active means well fitted curve in the direction sought with a large enough effect; inconclusive means small, poorly fitted or top-dose-only effect, or another doubt; inactive means no such curve, though single readings can be large; an effect the other way counts as inactive or inconclusive. Unless noted, on the % scale 0 is the no-effect control and ±100 the full control effect.
SMILES,PLK1 PBD block,GCN5L2 inh,GLS inhibitor,PI4K2A inh,VDR inhibitor
O=c1c(C(c2ccc(O)cc2)c2c(O)nc3n(c2=O)CCCS3)c(O)nc2n1CCCS2,12µM*,-10%,22%,?,50µM*
Nc1cc(N)nc(SCc2cc(=O)oc3cc4c(cc23)CCC4)n1,27µM*,-14%,8%,3,-19%
Cc1nc(-c2ccc(S(=O)(=O)N(Cc3ccccc3)C(C)C)cc2)co1,nt,-11%,1%,0,1%
COCCCNC(=O)C[C@@H]1C(=O)N(CCc2ccc(Cl)cc2)C2=CCCCC[C@]21C(=O)OC,nt,nt,nt,-1,nt
O=C(NN1CCOCC1)c1cccc2ccccc12,30µM*,-1%,?,0,?
O=C(NCCc1ccccn1)c1ccc2c(c1)ncn2C1CCCCC1,nt,nt,nt,-5,nt
O=c1nc(/C=C/c2cccn2-c2ccc([N+](=O)[O-])cc2)cc(C(F)(F)F)[nH]1,?,-27%,4%,-17,-9%
CCOc1ccc(CCNC(=O)CN2N=C(c3ccccc3)CCC2=O)cc1OCC,nt,-9%,7%,-9,-3%
O=C(NCCCc1ccccc1)c1cc(COc2ccc(F)cc2Cl)on1,30µM*,-3%,16%,2,?
CC1=CC(=C(C#N)c2nc3ccccc3s2)C=C(C)N1c1ccc(F)cc1,21µM*,-3%,-8%,-2,1%
Cc1nc(NC(=O)CCc2ccccc2)sc1C,15µM*,-20%,2%,-2,89µM*
Cn1c(SCC(=O)N2CCc3ccccc32)nc2cccnc21,24µM*,-1%,35%,-10,-25%
Cc1ccc(S(=O)(=O)CCc2nc3ccccc3s2)cc1,24µM*,3%,0%,-11,-1%
N#CC1=C(N)C(C#N)(C#N)C(c2cccnc2)C2CCCC=C12 (stereo unspecified),nt,-10%,nt,nt,nt
CC/C=C\C[C@H](O)/C=C/C=C\C/C=C\C/C=C\CCCC(=O)O,nt,nt,nt,nt,8%
Cc1[nH]c2ccccc2c1C(=O)CSc1nc2cc(S(=O)(=O)N3CCCCC3)ccc2o1,-15%,2%,-1%,-2,-8%
COC(=O)[C@]12C[C@H](CC(=O)N3CCCC3)C(=O)N(Cc3ccc4c(c3)OCO4)C1=C[C@H](C(C)C)O[C@@H]2C1CC1,nt,nt,nt,-7,nt
COc1ccc([N+](=O)[O-])cc1NC(=S)NC(NC(C)=O)C(Cl)(Cl)Cl (stereo unspecified),27µM*,-3%,18%,-4,-2%
COc1ccccc1NCC(=O)c1ccc(Cl)cc1,-12%,9%,20%,7,79µM*
C/C=C1\COC(C(=O)NCc2ccccc2)(C(F)(F)F)C=C1C=C1CCCCC1 (stereo unspecified),-14%,nt,-3%,1,79µM*!
CCOc1ccc(NC(=O)c2c(NC(=O)c3ccccc3Br)sc3c2CCC(C)C3)cc1 (stereo unspecified),nt,?,-12%,3,40µM*
COc1cc(/C=C2\SC(=O)N(CC(=O)Nc3ccc(C)cc3)C2=O)cc(Cl)c1OCC(=O)O,15µM*,?,7.1µM*,-10,?
Nc1nc(C(=O)N2CCOCC2)nn1S(=O)(=O)c1ccc(Cl)cc1,27µM*,3%,77%,2,?
O=C(c1cn(CCOc2ccc(Cl)cc2)c2ccccc12)C1CCCCC1,nt,0%,7%,-1,-3%
FC(F)(F)c1cccc(N2CCN(C(=S)Nc3nccc4ccccc34)CC2)c1,nt,nt,nt,0,nt
SMILES,PLK1 PBD block,GCN5L2 inh,GLS inhibitor,PI4K2A inh,VDR inhibitor
COC(=O)C1=C(C)NC(=O)C1(NC(=O)c1ccc(Cl)cc1)C(F)(F)F (stereo unspecified),nt,1%,2%,0,9%
Cc1cccc(N(CC(=O)N(C)Cc2ccccc2)S(=O)(=O)c2ccccc2)c1C,nt,-9%,-2%,13,-8%
CCCSc1cc(NCCOC(C)=O)c([N+](=O)[O-])c2nonc12,?,7%,1%,-2,?
CCN(CC)c1ccc(C=Nc2ccc(C)cc2C)c(O)c1,-4%,-7%,3%,0,2%
CCn1c(CNC(=O)c2ccc(OC)cc2)nnc1SCC(=O)c1ccccc1,-11%,-5%,2%,-1,?
O=C(COc1ccc(Br)cc1Cl)NC(=S)Nc1ccccn1,-13%,-29%,21%,-6,-19%
Cn1nc(C(=O)NCc2ccc(F)cc2)cc1C(=O)NCc1ccc(F)cc1,-1%,-2%,-6%,7,-2%
COc1cccc(Cn2ncc3c4sc(S(C)=O)cc4n(C)c3c2=O)c1 (stereo unspecified),nt,nt,nt,-3,nt
C=CCn1c(=O)c2c(nc3n2CCS3)n(C)c1=O,-9%,0%,-2%,1,-3%
COc1ccc2oc(=O)c(/C(N)=N/NC(=O)c3ccncc3)cc2c1,24µM*,1%,-9%,4,-23%
CCOC(=O)c1[nH]c(C)c(CCC(=O)N2CCN(c3cccc(C)c3C)CC2)c1C,nt,0%,-2%,-1,20%
c1ccc(CCc2nn3c(C4COc5ccccc5O4)nnc3s2)cc1 (stereo unspecified),24µM*,-17%,?,-4,-77%
Cc1ccc(S(=O)(=O)N2CCN(c3nc(-c4cccs4)nc4cccnc34)CC2)cc1,nt,nt,nt,nt,-7%
COC(=O)c1ccc(=O)c2nc3/c(=C/O)c(O)cc(=O)c3[nH]c12,19µM*,?,5µM*,-20,-11%
COc1ccc(-c2cn3cc(C)ccc3n2)cc1F,9.5µM*,-8%,-13%,12,?
O=C(OCc1cn(Cc2ccc(F)cc2F)nn1)N1CCCC1,nt,nt,nt,-1,nt
COCCNc1ncnc2ccc(-c3ccc(C(=O)N(C)C)cc3)cc12,nt,-16%,nt,nt,10%
CCC(CN)=C(c1ccccc1)c1ccccc1,nt,nt,nt,-1,nt
Cc1nc(C#N)c(N/N=C/c2c(F)cccc2Cl)o1,-10%,-2%,21%,-1,79µM*
COC(Cn1cc(C)c(=O)[nH]c1=O)OC,-1%,-2%,-15%,-23,-1%
CC(C)/C(=N\NS(=O)(=O)c1ccc(Br)cc1)c1cccs1,24µM*,1%,5%,1,-11%
CC(NC(=O)c1cc2ccc(C(F)(F)F)cc2nc1N)c1cccc2ccccc12 (stereo unspecified),nt,nt,nt,-3,nt
C=CCOC(=O)C1=C(C)NC(SCC(=O)Nc2nccs2)=C(C#N)C1c1cccs1 (stereo unspecified),30µM*,2%,7%,1,-15%
Fc1cc2[nH]c(=S)[nH]c2c(Br)c1N1CCSCC1,27µM*,-2%,4%,4,-14%
Cc1ccc(-n2c(SCC(=O)c3ccc(F)cc3)nnc2-c2cccnc2)cc1,nt,nt,nt,5,nt
Cn1c(=O)c([N+](=O)[O-])c(Cl)c2ccccc21,?,0%,0%,-10,18µM*
O=S(=O)(c1ccccc1)N1N=C(c2cccs2)CC1c1cccc(O)c1 (stereo unspecified),-1%,-12%,13%,2,3%

# Screening data deposited in PubChem by National Center for Advancing Translational Sciences (NCATS).
